Our source for the growth inhibition values is PubChem BioAssay (NCI).

Molecules are shown by their SMILES. Where “and” joins values, the source holds several entries; their conditions need not be identical. Equal values may be shown once. About 79,000 compounds went through this panel and 15% of them were active in at least one assay; those are over-represented in the sample as a whole. Where a structure was tested more than once in an assay, its records may differ in their call. Calls of active or inactive are those of the source. Cut-off read from the data, not from the text of the source: active = growth inhibition above about 70%; inactive = the rest.

Assay [1] in a line: NCI Yeast Anticancer Drug Screen. Data for the rad50 strain (AID 155).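 Note: 0% = growth of vehicle-only cultures of the same strain.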 The note with it: S. cerevisiae rad50 strain growth inhibition, stronger effect = higher value. In a few lines:
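Growth of the mutant yeast was measured after compound exposure and referenced to vehicle-treated cultures.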

Assay [2] can be described thus: NCI Yeast Anticancer Drug Screen. Data for the mec2-1 strain (AID 157). The note with it: S. cerevisiae mec2-1 strain, stronger effect = higher value. In a few lines:
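Readout is yeast growth inhibition, normalised to vehicle-treated controls, in the mec2-1 strain exposed to compound.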

Assay [3] in a line: NCI Yeast Anticancer Drug Screen. Data for the sgs1 mgt1 strain (AID 161).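 Note: 0% = growth of cultures given vehicle only.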 The note with it: S. cerevisiae sgs1 mgt1 strain, stronger effect = higher value. In a few lines: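 Growth of a repair-deficient yeast mutant was monitored after compound treatment and expressed as inhibition relative to vehicle-treated cultures.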
Assay [4] can be described thus: NCI Yeast Anticancer Drug Screen. Data for the cln2 rad14 strain (AID 165).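 Note: 0% = growth equal to vehicle treated cultures.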 The note with it: S. cerevisiae cln2 rad14 strain, stronger effect = higher value. In a few lines: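 Relative to vehicle controls, growth inhibition of compound-treated cln2 rad14 yeast was recorded.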
A short description of assay [5]: NCI Yeast Anticancer Drug Screen. Data for the bub3 strain (AID 167). The note with it: S. cerevisiae bub3 mutant strain, stronger effect = higher value. A digest of the protocol: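 Whole-cell yeast assay. The mutant strain was incubated with compounds, and growth inhibition was determined by comparison with vehicle-treated cells.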
A short description of assay [6]: NCI Yeast Anticancer Drug Screen. Data for the mlh1 rad18 strain (AID 175). As to conditions: S. cerevisiae mlh1 rad18 strain growth inhibition, stronger effect = higher value. A digest of the protocol: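 Test agents were incubated with a yeast strain of defined genotype (DNA damage repair defect). Inhibition of growth was derived by comparison with vehicle-exposed cultures.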

The mark [7] stands for this setting: at 5.0 µM (retest, dose inferred, filed as 0.5).
The mark [8] stands for this setting: at 50.0 µM (retest, dose inferred, filed as 5.0).

Regarding `O=C1c2cccc(O)c2C(=O)c2c(O)cccc21`, the growth inhibition in assay [1] (setting [7]) was 67% (inactive); in assay [1] (setting [8]) it was 73% (active); in assay [1] (at 50.0 µM) it was 55% (inactive) and 74.8% (active); in assay [2] (setting [7]) it was 28% (inactive); in assay [2] (setting [8]), 36% (inactive); in assay [2] (at 50.0 µM), 38.1% (inactive) and 42.8% (inactive). Also, the growth inhibition in assay [3] (setting [7]) was 21% (inactive); in assay [3] (setting [8]), 50% (inactive); in assay [3] (at 50.0 µM) it was 41.6% (inactive) and 45.6% (inactive); in assay [4] (setting [7]) it was 18% (inactive); in assay [4] (setting [8]) it was 25% (inactive); in assay [4] (at 50.0 µM), 44.1% (inactive) and -10.8% (inactive). Also, the growth inhibition was 24% (inactive) in assay [5] (setting [7]); 62% (inactive) in assay [5] (setting [8]); 42.6% (inactive) and 39.5% (inactive) in assay [5] (at 50.0 µM); 42% (inactive) in assay [6] (setting [7]); 66% (inactive) in assay [6] (setting [8]); 50.4% (inactive) and 66.1% (inactive) in assay [6] (at 50.0 µM).

For the molecule `O=c1[nH]c(=O)n(C2OC(CO)C(O)C2O)cc1F` (stereo not drawn), the growth inhibition in assay [1] (setting [7]) was 21% (inactive) and 30% (inactive); in assay [1] (setting [8]) it was 96% (active) and 95% (active); in assay [1] (at 50.0 µM) it was 96.2% (active) and 93% (active); in assay [2] (setting [7]), 42% (inactive) and 39% (inactive); in assay [2] (setting [8]), 99% (active); in assay [2] (at 50.0 µM) it was 97.3% (active) and 97.8% (active). Moreover, the growth inhibition in assay [3] (setting [7]) is 65% (inactive) and 80% (active); in assay [3] (setting [8]), 98% (active); in assay [3] (at 50.0 µM) it was 97.8% (active) and 96.1% (active); in assay [4] (setting [7]), 15% (inactive) and 24% (inactive); in assay [4] (setting [8]) it was 96% (active) and 98% (active); in assay [4] (at 50.0 µM), 90.5% (active) and 92.2% (active). Also, the growth inhibition was 5% (inactive) and -1% (inactive) in assay [5] (setting [7]); 98% (active) and 97% (active) in assay [5] (setting [8]); 96.3% (active) and 90.2% (active) in assay [5] (at 50.0 µM); 24% (inactive) and 6% (inactive) in assay [6] (setting [7]); 97% (active) and 96% (active) in assay [6] (setting [8]); 94.8% (active) and 92.2% (active) in assay [6] (at 50.0 µM).

Turning to `Nc1ccc2c(ccc3ccc4ccccc4c32)c1`, the growth inhibition is -6% (inactive) in assay [1] (setting [7]); 93% (active) in assay [1] (setting [8]); 96.7% (active) in assay [1] (at 50.0 µM); -8% (inactive) in assay [2] (setting [7]); 98% (active) in assay [2] (setting [8]); 96.8% (active) in assay [2] (at 50.0 µM). The growth inhibition in assay [3] (setting [7]) was -8% (inactive); in assay [3] (setting [8]), 98% (active); in assay [3] (at 50.0 µM), 97.8% (active); in assay [4] (setting [7]) it was -7% (inactive); in assay [4] (setting [8]), 96% (active); in assay [4] (at 50.0 µM), 95.5% (active). Moreover, the growth inhibition was -6% (inactive) in assay [5] (setting [7]); 97% (active) in assay [5] (setting [8]); 96.7% (active) in assay [5] (at 50.0 µM); 17% (inactive) in assay [6] (setting [7]); 97% (active) in assay [6] (setting [8]); 95.6% (active) in assay [6] (at 50.0 µM).

As to `COc1cc(/C=C/C(=O)NCCCCN=[N+]=[N-])ccc1OCc1ccccc1`, the growth inhibition in assay [1] (setting [7]) was -1% (inactive); in assay [1] (setting [8]), -13% (inactive); in assay [1] (at 50.0 µM), 89.8% (active); in assay [2] (setting [7]), 1% (inactive); in assay [2] (setting [8]) it was -11% (inactive); in assay [2] (at 50.0 µM), 82.2% (active). The growth inhibition in assay [3] (setting [7]) was -7% (inactive); in assay [3] (setting [8]), 1% (inactive); in assay [3] (at 50.0 µM), 27.4% (inactive); in assay [4] (setting [7]) it was -9% (inactive); in assay [4] (setting [8]) it was -13% (inactive); in assay [4] (at 50.0 µM), -3.15% (inactive). Besides, the growth inhibition in assay [5] (setting [7]) was -6% (inactive); in assay [5] (setting [8]) it was -8% (inactive); in assay [5] (at 50.0 µM), 10.1% (inactive); in assay [6] (setting [7]), -3% (inactive); in assay [6] (setting [8]), -11% (inactive); in assay [6] (at 50.0 µM), 39.9% (inactive).

For `NC(=O)c1cc(Br)cc(Br)c1O`, the growth inhibition is 14% (inactive) in assay [1] (setting [7]); 79% (active) in assay [1] (setting [8]); 62.2% (inactive) in assay [1] (at 50.0 µM); -13% (inactive) in assay [2] (setting [7]); 86% (active) in assay [2] (setting [8]); 75.1% (active) in assay [2] (at 50.0 µM). Also, the growth inhibition in assay [3] (setting [7]) was 9% (inactive); in assay [3] (setting [8]) it was 90% (active); in assay [3] (at 50.0 µM), 48.5% (inactive); in assay [4] (setting [7]), 5% (inactive); in assay [4] (setting [8]), 87% (active); in assay [4] (at 50.0 µM), 94.5% (active). Moreover, the growth inhibition was 1% (inactive) in assay [5] (setting [7]); 77% (active) in assay [5] (setting [8]); 89.8% (active) in assay [5] (at 50.0 µM); -10% (inactive) in assay [6] (setting [7]); 85% (active) in assay [6] (setting [8]); 79.6% (active) in assay [6] (at 50.0 µM).

For `CC(C)(S)C(N)C(=O)O` (stereo not drawn), the growth inhibition is -14% (inactive) in assay [1] (setting [7]); 4% (inactive) in assay [1] (setting [8]); -12.3% (inactive) and -14.5% (inactive) and 21.1% (inactive) in assay [1] (at 50.0 µM); 1% (inactive) in assay [2] (setting [7]); -8% (inactive) in assay [2] (setting [8]); -9.15% (inactive) and 2.8% (inactive) and -17.5% (inactive) in assay [2] (at 50.0 µM). Besides, the growth inhibition in assay [3] (setting [7]) was -2% (inactive); in assay [3] (setting [8]), -9% (inactive); in assay [3] (at 50.0 µM), -9.7% (inactive) and -11.3% (inactive) and 3% (inactive); in assay [4] (setting [7]), 4% (inactive); in assay [4] (setting [8]) it was -1% (inactive); in assay [4] (at 50.0 µM), -2.5% (inactive) and 45.3% (inactive) and 3.15% (inactive). Moreover, the growth inhibition is -9% (inactive) in assay [5] (setting [7]); -13% (inactive) in assay [5] (setting [8]); -13.6% (inactive) and -0.75% (inactive) and 24.6% (inactive) in assay [5] (at 50.0 µM); -3% (inactive) in assay [6] (setting [7]); -1% (inactive) in assay [6] (setting [8]); 6.8% (inactive) and 9.35% (inactive) and 3.55% (inactive) in assay [6] (at 50.0 µM).
